Assay results as given in PubChem BioAssay AID588850 (Sanford-Burnham Center for Chemical Genomics, 2011).
In all, about 360,000 compounds went through this assay and about 3,100 (0.86%) were called active.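 The calls were made as follows: active = at least 50% inhibition at 5 µM, scaled per plate between neutral and stimulator controls; inactive = the rest.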 The full list was thinned out, with actives kept by preference.

Experiment: inhibitors of PAF-induced NF-kB signaling, primary screen, cell-based, GFP fluorescence, uHTS (AID 588850);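 also: PAF is a Pseudomonas aeruginosa culture filtrate used as stimulus; plate controls were PAF-stimulated DMSO wells for no effect and unstimulated DMSO wells for full effect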
Settings: KKLEB NF-kB-GFP reporter, GFP fluorescence overnight, at 5 µM, active compounds read high

Structure (SMILES)	inhibition
Cc1ccccc1C(=O)Nc1cccc(-c2nnc(SCC(=O)O)n2C)c1	0.8% (inactive)
COCCCNc1ccn2nc(-c3ccc(CC(C)C)cc3)cc2n1	-77.9% (inactive)
Cc1cn(C2CC(O)C(CO)O2)c(=O)n(CCCc2ccccc2)c1=O (configuration not stated)	1.7% (inactive)
Cc1cc(Br)ccc1NC(=O)CN(C)C(=O)CN1C(=O)NC2(CCCC2)C1=O	-8.9% (inactive)
CCn1ncc(Br)c1C(=O)Nc1cc(C)ccc1F	4.3% (inactive)
NS(=O)(=O)c1cccc(NC(=O)COC(=O)c2cc([N+](=O)[O-])ccc2N2CCCC2)c1	5.8% (inactive)
COc1ccc(NC(=O)CSCc2ccc([N+](=O)[O-])cc2)cc1OC	2.8% (inactive)
CCOc1c(Nc2cccc(Cl)c2)c(=O)c1=O	-0.1% (inactive)
FC(F)Oc1ccc(NC(=S)NCc2ccco2)cc1Cl	-1.9% (inactive)
CCCCOc1ccc(C(=O)NCC(=O)OCC(=O)N2CCN(S(=O)(=O)c3ccc(C)cc3C)CC2)cc1	-0.3% (inactive)
Cc1ccc(-c2nn(-c3ccccc3)cc2/C=C2\SC(=S)N(CCCCCC(=O)O)C2=O)o1	53.8% (active)
Cc1nnc(NC(=O)Nc2ccc(Cl)c(Cl)c2)s1	83.2% (active)
CCN(CC)S(=O)(=O)c1ccc(N2CCCC2)c(NC(=O)c2ccc([N+](=O)[O-])o2)c1	10.6% (inactive)
Cc1ccc(C(=O)CCC(=O)N(C)CC(=O)Nc2c(Cl)cccc2Cl)cc1	-7.8% (inactive)
COc1cc(C=C(OC(C)=O)c2ccc3c(c2)OCO3)cc(OC)c1OC	-22.3% (inactive)
CC(=O)c1ccc(N2CCN(S(=O)(=O)c3c(C)[nH]c(=O)[nH]c3=O)CC2)cc1	13.2% (inactive)
COC(=O)/C=C\C(=O)Nc1cccc([N+](=O)[O-])c1	92.2% (active)
CC(C)(C)NC(=O)Cn1c(SCC(=O)Nc2nccs2)nc2ccccc21	-6.3% (inactive)
O=C(c1c(F)cccc1F)N1CCN(c2ncc(Br)cn2)CC1	-1.3% (inactive)
Cc1nnc(SCCCCSc2nnc(C)c(=O)[nH]2)[nH]c1=O	6.2% (inactive)
Cc1cc(OC(=O)c2ccccc2)c([N+](=O)[O-])c(=O)[nH]1	4.2% (inactive)
O=C1Nc2ccccc2/C1=C/c1ccnc2ccccc12	50.5% (active)

Structure (SMILES)	inhibition
Cc1onc(NC(=O)c2ccc([N+](=O)[O-])o2)c1Br	27.3% (inactive)
NNc1cccc(C=Cc2ccccc2)cc1=O	3.8% (inactive)
O=C(Nc1cc(S(=O)(=O)N2CCCCC2)ccc1Cl)C1COc2ccccc2O1 (configuration not stated)	24.5% (inactive)
COc1ccc(NC(=O)/C(Cl)=C(/Cl)S(=O)Cc2ccc(C)cc2)cn1 (configuration not stated)	90% (active)
CC(C)NS(=O)(=O)c1ccc(CCC(=O)N2CCOCC2)cc1	5% (inactive)
CC(C(=O)N1CCOCC1)N1c2cccc3cccc(c23)S1(=O)=O (configuration not stated)	4.3% (inactive)
Nc1[nH][nH]c(=O)c1N=Nc1ccc2c(c1)OCO2	-6.6% (inactive)
Cc1ccc(Cc2cnc(N)s2)o1	4.4% (inactive)
COC(=O)c1c(C)[nH]c(C(=O)/C=C/c2ccc(Cl)cc2)c1C	3.1% (inactive)
COc1ccc(Cl)cc1NS(=O)(=O)c1cccc(C(=O)NCC2CCCO2)c1 (configuration not stated)	-16.2% (inactive)
CCOc1ccc(CCN2C(=S)N([C@@H](CC(C)C)CN3CCC[C@@H]3CN3C(=S)NC[C@@H]3Cc3ccc(O)cc3)C[C@@H]2CC(C)C)cc1	13.3% (inactive)
OC[C@@H]1CN(Cc2ccc(-c3ccccc3)cc2)C[C@H](n2cnc3c(NC4CCCC4)ncnc32)O1	-0.3% (inactive)
O=C(CCl)Nc1cccc(CP(=O)(c2ccccc2)c2ccccc2)c1	58% (active)
CCOC(=O)c1c(C)[nH]c(C)c1C(=O)COC(=O)/C=C/c1cccc([N+](=O)[O-])c1	-19.4% (inactive)
COc1ccc(-c2cc3nc(NCCOc4ccccc4)ccn3n2)cc1	20.8% (inactive)
O=C(OCc1ccccc1)N1CCC2CC1c1cc(N3CCN(S(=O)(=O)c4cc(Cl)cc(Cl)c4)CC3)ccc12 (configuration not stated)	10.1% (inactive)
COc1cc(C(O)c2nc(-c3cccc(C(=O)O)c3)cs2)ccc1F (configuration not stated)	12.4% (inactive)
Cc1ccc(S(=O)(=O)NNC(=O)/C=C/c2cccc(F)c2)cc1	-21.5% (inactive)
COc1ccc(NC(=O)/C(C#N)=C\c2cc(OC)c(OCc3ccc(C(=O)O)cc3)cc2Br)cc1	-82.3% (inactive)
Cc1cccc2sc(N(CCCN(C)C)C(=O)CCS(=O)(=O)c3ccccc3)nc12	85.7% (active)
c1nnc2c3c4c(sc3ncn12)CCC4	59% (active)
CC(=O)Nc1c2c(nn1-c1cccc(C)c1)CSC2	3.9% (inactive)

Structure (SMILES)	inhibition
OC[C@@H]1CN(Cc2ccc(Cl)cc2)C[C@H](n2cnc3c(NCc4ccncc4)ncnc32)O1	-7.1% (inactive)
Cc1ccc(NC(=S)Nc2ncccc2C)c(C)c1	-2.7% (inactive)
Nc1ncnc2c1ncn2[C@@H]1O[C@H](C(=O)N2CCSC2)[C@@H](O)[C@H]1O	4.9% (inactive)
O=C(Nc1ccc2c(c1)OCO2)C1CC(c2c(F)cccc2Cl)=NO1 (configuration not stated)	13.8% (inactive)
CC1(C)CCSC(/C=C/c2ccccc2)=N1	55.9% (active)
Cn1c(C(=O)O)ccc1S(=O)(=O)N(Cc1ccccc1)Cc1ccccc1	-3.7% (inactive)
NC1=CC(=O)C(=O)c2cccnc21	92.2% (active)
CCC(=O)N1CCC(C)(C(=O)Nc2cc(OC)c(OC)c(OC)c2)C1 (configuration not stated)	13.9% (inactive)
Cc1ccc(NC(=O)c2ccc(CSc3ncnc4nc[nH]c34)cc2)c(C)c1	-2.8% (inactive)
CCN(CC(=O)Nc1cc(Cl)ccc1C)C(=O)CSCc1ccc(C)cc1	-25.2% (inactive)
O=C(O)c1ccccc1NC(=O)c1ccccc1-c1ccccc1C(=O)O	11.9% (inactive)
CN(CCc1ccccn1)S(=O)(=O)c1ccc2c3c(cccc13)C(=O)N2	5.4% (inactive)
Cc1sc2nc(CC(N)=O)[nH]c(=O)c2c1-c1ccccc1	-3.2% (inactive)
COC(c1ccccc1)(c1ccccc1)C(Oc1nc(C)cc(C)n1)C(=O)O (configuration not stated)	3.3% (inactive)
CCOc1ccc(NC(=O)CSc2ncnc3c2sc2ccccc23)cc1	5.6% (inactive)
Cc1nnc(NC(=O)Cn2c(=O)sc3ccccc32)s1	-6.1% (inactive)
CCOC(=O)c1ccc(-c2ccc3ncnc(N(C)Cc4sccc4C)c3c2)o1	32.3% (inactive)
O=S(=O)(c1cccc(C(F)(F)F)c1)N1c2ccccc2-n2cccc2C1c1cccnc1 (configuration not stated)	13.5% (inactive)
O=[N+]([O-])c1cc(S(=O)(=O)Nc2cccc(Cl)c2)ccc1N=Nc1c(O)[nH]c2ccccc12	80% (active)
COc1ccc(/C(N)=N/OC(=O)Cc2ccccc2)cc1	-28% (inactive)
CCn1c(SCC(=O)NC2CC2)nnc1-c1ccccc1OC	-0.4% (inactive)
CC(C)C[C@H]1CNC(=S)N1C[C@H]1CCCN1C[C@H](Cc1ccc(O)cc1)N1C[C@H](Cc2ccc(O)cc2)N(CC2CCCCC2)C1=S	65.6% (active)

Structure (SMILES)	inhibition
COc1ccc(NC(=S)N2N=CCC2c2ccccc2)cc1 (configuration not stated)	5.1% (inactive)
O=C(Nc1ccc(Cl)cc1)c1csc([C@@H]2O[C@H](CO)[C@H](O)[C@H](O)[C@H]2O)n1	13% (inactive)
COc1cccc(NC(=S)N(Cc2ccc(C)cc2)Cc2ccccn2)c1	-2.3% (inactive)
O=C1C=C(NS(=O)(=O)c2ccccc2)C(=O)c2ccccc21	72% (active)
OCCNc1nc(Nc2ccc(Cl)c(Cl)c2)nc2ccccc12	87.5% (active)
CC(C(=O)O)n1cnc2sc3c(c2c1=O)CCCC3 (configuration not stated)	12.1% (inactive)
COc1cc(C2c3cc4c(cc3C(O)C3COC(=O)C23)OCO4)cc(OC)c1OC (configuration not stated)	50.8% (active)
Nc1nnc(C2CCCC2)s1	0% (inactive)
CCC(C(=O)NCc1cccnc1)n1nc(C)c2sc3ccccc3c2c1=O (configuration not stated)	9.9% (inactive)
O=C(CCS(=O)(=O)c1ccccc1)Nc1nc2c(s1)CCCC2	-2.5% (inactive)
Nc1c(-c2ccc(F)cc2)cnn1C1CCS(=O)(=O)C1 (configuration not stated)	-5.8% (inactive)
CCC12CN3CC(CC)(CN(C1)C31C(=O)N(C)c3ccc(C)cc31)C2=O (configuration not stated)	8.9% (inactive)
OC[C@@H]1CN(C2CCCC2)C[C@H](n2cnc3c(NC4CCC4)ncnc32)O1	6.2% (inactive)
Cn1cc([N+](=O)[O-])c(C(=O)Nc2ccc3c(c2)OCCO3)n1	15.1% (inactive)
O=C(Nc1nc(-c2ccncc2)cs1)C1COc2ccccc2O1 (configuration not stated)	53.8% (active)
COCCn1c(C)cc(C(=O)CN2c3cccc4cccc(c34)S2(=O)=O)c1C	18.2% (inactive)
CCc1ccc(N(CC)c2ncnc3nc[nH]c23)cc1	58.2% (active)
O=C(NCCCN1CCN(c2ccc(F)cc2)CC1)Nc1ccc([N+](=O)[O-])cc1	-19.1% (inactive)
O=C(O)Cc1ccc(NCc2ccccc2Cl)cc1	-14.4% (inactive)
CC(C)c1ccc(CC(=O)N2CCC2(C)C(=O)NS(=O)(=O)c2ccc(C(C)(C)C)cc2)cc1 (configuration not stated)	3.4% (inactive)
CC(Oc1ccc2c(-c3ccccc3)cc(=O)oc2c1)C(=O)NC(Cc1c[nH]c2ccccc12)C(=O)O (configuration not stated)	-11.2% (inactive)
